# From ChEMBL document CHEMBL3988442, “University of Dundee, Small-Polar-MMV Screening Library” (2021)
# For some of these results: Potency and affinity values are given separately.
# Tests used:
# Set-up in all cases: scale not given: direction of the effect not stated beside the values
# [1] = target: Protein translocase subunit SecA (Escherichia coli (strain K12)) (UniProt P10408); experiment: Assay to Identify E. coli SecA ATPase Inhibitors; type: functional; settings: 30 µM
# [2] = target: T1, Ubiquitin-activating enzyme e1, putative (Leishmania donovani (strain BPK282A1)) (UniProt E9BSI1); experiment: Leishmania donovani Ubiquitin Activating Enzyme (LdE1); type: functional; settings: 30 µM
# T1 sequence (whole entry): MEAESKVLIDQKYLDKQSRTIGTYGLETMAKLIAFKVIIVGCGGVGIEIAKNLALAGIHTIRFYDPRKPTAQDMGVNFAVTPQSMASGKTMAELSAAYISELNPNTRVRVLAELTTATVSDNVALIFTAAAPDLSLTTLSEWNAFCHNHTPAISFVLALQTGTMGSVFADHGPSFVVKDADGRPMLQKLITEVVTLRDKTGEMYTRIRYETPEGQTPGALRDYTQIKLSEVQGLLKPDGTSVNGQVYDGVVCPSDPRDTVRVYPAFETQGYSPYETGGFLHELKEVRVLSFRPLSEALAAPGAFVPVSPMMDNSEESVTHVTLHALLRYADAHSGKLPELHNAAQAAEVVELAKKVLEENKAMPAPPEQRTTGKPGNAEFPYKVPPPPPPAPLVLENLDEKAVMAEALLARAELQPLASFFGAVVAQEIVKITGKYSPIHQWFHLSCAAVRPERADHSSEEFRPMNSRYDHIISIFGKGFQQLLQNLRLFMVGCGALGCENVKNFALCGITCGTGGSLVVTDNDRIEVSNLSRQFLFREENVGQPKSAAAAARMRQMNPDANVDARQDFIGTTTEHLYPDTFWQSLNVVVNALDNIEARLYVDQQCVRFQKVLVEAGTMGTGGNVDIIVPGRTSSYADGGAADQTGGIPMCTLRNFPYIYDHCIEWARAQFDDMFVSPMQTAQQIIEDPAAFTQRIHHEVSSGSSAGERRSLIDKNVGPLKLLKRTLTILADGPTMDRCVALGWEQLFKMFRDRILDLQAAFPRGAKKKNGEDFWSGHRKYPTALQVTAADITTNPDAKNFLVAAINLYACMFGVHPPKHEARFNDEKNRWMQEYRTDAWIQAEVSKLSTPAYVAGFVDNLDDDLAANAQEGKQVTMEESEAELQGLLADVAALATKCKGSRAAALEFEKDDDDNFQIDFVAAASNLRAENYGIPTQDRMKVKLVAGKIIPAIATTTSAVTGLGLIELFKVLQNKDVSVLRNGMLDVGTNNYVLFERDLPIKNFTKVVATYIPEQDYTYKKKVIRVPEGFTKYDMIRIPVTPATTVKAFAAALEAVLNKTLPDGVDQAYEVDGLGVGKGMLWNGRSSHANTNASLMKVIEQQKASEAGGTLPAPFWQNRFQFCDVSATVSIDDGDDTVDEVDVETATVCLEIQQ
# [3] = target: AMP-activated protein kinase, AMPK (Homo sapiens) (UniProt P54646+O43741+P54619+Q9UGJ0+Q9Y478+Q13131+Q9UGI9); experiment: AMP-dependent Kinase enzyme assay. An in vitro enzyme assay that detects ADP turnover that is directly proportional to AMPK activity. This uses naive AMPK that is activated during the assay with MK-8722; type: functional; settings: 30 µM
# [4] = target: Sialic acid-binding Ig-like lectin 9 (Homo sapiens) (UniProt Q9Y336); experiment: Hs-Siglec9 ALPHAscreen SOP 20170721; settings: 10 µM
# Trypanosoma cruzi = experiment: Trypanosoma cruzi phosphomannomutase and mannose-1-phosphate guanylyltransferase assay; type: functional; settings: 10 µM
# [5] = target: T2, Arginase-2, mitochondrial (Homo sapiens) (UniProt P78540); experiment: in vitro enzyme assay to detect the production of urea directly proportional to the activity of Arginase II; type: functional; settings: 33.3 µM; also: in the data most compounds retested in dose-response had high values
# T2 sequence (whole entry): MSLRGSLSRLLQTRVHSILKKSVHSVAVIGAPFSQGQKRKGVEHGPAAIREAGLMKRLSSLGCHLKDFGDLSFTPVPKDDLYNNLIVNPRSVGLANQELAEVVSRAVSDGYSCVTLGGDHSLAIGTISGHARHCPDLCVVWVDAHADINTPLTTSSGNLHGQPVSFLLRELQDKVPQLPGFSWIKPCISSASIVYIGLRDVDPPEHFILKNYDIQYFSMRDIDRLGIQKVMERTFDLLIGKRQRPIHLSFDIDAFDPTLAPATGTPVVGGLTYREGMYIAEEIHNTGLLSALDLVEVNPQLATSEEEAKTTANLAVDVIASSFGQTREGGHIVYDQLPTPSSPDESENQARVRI
# [6] = target: T3, Proteasome subunit beta (Trypanosoma cruzi) (UniProt O96673); experiment: Trypanosoma cruzi proteasome chymotrypsin-like activity (TcProtChymo) assay.; also: in the data most compounds retested in dose-response had high values; type: functional; settings: 9.37 µM
# T3 sequence (whole entry): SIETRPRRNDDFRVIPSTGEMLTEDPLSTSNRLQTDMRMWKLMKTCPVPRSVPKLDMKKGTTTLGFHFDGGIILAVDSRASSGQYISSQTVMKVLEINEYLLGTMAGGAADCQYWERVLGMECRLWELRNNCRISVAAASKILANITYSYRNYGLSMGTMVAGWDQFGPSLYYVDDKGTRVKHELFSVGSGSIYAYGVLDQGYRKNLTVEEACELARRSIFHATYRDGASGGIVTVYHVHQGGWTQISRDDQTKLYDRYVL
# Homo sapiens = species: Homo sapiens; experiment: To identify inhibition of the IFN signalling (Jak-Stat) pathway via expression of an eGFP reporter gene under the control of an IFN-stimulated response element (ISRE) containing MxA promoter.; type: functional; settings: 30 µM
# [7] = target: T4, Tyrosyl-tRNA synthetase, putative (Trypanosoma cruzi (strain CL Brener)) (UniProt Q4DSP6); experiment: Trypanosoma cruzi tyrosyl tRNA synthetase (TcYRS) _High Tyrosine SOP; type: functional; settings: 30 µM; also: in the data most compounds retested in dose-response had high values
# T4 sequence (whole entry): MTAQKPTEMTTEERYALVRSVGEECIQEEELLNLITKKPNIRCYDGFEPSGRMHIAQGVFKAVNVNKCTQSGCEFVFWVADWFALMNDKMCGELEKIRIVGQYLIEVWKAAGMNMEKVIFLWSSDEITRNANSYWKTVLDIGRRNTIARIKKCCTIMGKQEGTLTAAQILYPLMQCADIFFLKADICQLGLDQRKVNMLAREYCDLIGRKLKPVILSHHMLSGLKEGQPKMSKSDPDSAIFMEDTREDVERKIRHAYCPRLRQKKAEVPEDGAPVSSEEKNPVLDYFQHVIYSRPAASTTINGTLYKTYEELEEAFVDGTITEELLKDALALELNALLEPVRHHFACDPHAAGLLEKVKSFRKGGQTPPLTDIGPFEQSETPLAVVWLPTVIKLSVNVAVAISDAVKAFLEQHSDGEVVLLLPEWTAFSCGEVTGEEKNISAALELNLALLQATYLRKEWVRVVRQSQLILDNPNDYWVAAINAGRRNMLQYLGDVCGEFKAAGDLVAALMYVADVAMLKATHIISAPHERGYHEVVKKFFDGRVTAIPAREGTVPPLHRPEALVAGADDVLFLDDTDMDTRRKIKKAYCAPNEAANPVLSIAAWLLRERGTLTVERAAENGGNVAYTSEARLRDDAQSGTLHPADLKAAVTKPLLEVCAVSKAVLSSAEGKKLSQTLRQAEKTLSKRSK
# [8] = target: T4, Tyrosyl-tRNA synthetase, putative (Trypanosoma cruzi (strain CL Brener)); experiment: Trypanosoma cruzi tyrosyl tRNA synthetase (TcYRS) SOP; type: functional; settings: 30 µM
# [9] = target: Chromo domain-containing protein 1 (Saccharomyces cerevisiae (strain ATCC 204508 / S288c) (Baker's yeast)) (UniProt P32657); experiment: ScCHD-1 Enzyme Inhibition Assay; type: functional; settings: 30 µM; also: in the data most compounds retested in dose-response had high values
# Chain of Chromo domain-containing protein 1 (Saccharomyces cerevisiae (strain ATCC 204508 / S288c) (Baker's yeast)) (P32657 whole entry, the tested form may be a part): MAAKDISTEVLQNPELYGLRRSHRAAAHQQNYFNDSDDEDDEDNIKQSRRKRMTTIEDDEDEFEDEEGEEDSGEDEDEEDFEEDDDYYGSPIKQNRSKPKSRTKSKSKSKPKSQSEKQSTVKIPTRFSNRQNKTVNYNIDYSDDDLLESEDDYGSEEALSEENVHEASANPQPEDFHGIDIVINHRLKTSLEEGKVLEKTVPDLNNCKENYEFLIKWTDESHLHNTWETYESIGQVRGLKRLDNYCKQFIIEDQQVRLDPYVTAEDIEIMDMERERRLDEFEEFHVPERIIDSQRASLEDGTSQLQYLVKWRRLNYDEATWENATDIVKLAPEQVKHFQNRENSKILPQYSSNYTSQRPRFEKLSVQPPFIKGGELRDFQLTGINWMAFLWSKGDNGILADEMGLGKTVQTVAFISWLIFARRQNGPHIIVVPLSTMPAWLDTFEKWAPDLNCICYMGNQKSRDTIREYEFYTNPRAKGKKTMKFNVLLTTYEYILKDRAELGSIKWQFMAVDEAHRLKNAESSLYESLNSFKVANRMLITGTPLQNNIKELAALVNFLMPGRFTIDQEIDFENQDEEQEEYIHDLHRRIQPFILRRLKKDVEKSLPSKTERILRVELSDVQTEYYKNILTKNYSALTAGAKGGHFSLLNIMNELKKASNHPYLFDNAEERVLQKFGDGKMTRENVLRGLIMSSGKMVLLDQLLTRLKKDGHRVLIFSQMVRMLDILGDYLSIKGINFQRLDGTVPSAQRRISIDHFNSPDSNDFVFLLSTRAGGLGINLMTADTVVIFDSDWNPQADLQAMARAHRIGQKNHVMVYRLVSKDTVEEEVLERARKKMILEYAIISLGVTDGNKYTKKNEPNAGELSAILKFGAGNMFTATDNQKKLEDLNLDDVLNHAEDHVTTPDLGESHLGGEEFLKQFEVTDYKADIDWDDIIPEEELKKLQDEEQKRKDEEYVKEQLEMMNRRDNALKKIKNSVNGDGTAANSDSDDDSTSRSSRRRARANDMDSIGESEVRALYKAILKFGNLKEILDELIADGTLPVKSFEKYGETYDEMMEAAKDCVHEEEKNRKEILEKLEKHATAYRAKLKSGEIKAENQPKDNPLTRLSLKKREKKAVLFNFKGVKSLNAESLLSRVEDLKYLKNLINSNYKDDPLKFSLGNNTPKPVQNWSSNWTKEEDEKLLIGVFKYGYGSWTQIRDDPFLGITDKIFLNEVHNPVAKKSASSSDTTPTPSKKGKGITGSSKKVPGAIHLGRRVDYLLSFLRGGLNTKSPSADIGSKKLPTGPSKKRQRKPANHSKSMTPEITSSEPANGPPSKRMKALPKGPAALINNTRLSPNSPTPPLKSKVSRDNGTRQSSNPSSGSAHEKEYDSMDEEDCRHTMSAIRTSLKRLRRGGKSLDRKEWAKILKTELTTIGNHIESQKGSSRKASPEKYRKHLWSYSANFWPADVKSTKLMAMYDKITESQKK
# Chain of Protein translocase subunit SecA (Escherichia coli (strain K12)) (P10408 whole entry): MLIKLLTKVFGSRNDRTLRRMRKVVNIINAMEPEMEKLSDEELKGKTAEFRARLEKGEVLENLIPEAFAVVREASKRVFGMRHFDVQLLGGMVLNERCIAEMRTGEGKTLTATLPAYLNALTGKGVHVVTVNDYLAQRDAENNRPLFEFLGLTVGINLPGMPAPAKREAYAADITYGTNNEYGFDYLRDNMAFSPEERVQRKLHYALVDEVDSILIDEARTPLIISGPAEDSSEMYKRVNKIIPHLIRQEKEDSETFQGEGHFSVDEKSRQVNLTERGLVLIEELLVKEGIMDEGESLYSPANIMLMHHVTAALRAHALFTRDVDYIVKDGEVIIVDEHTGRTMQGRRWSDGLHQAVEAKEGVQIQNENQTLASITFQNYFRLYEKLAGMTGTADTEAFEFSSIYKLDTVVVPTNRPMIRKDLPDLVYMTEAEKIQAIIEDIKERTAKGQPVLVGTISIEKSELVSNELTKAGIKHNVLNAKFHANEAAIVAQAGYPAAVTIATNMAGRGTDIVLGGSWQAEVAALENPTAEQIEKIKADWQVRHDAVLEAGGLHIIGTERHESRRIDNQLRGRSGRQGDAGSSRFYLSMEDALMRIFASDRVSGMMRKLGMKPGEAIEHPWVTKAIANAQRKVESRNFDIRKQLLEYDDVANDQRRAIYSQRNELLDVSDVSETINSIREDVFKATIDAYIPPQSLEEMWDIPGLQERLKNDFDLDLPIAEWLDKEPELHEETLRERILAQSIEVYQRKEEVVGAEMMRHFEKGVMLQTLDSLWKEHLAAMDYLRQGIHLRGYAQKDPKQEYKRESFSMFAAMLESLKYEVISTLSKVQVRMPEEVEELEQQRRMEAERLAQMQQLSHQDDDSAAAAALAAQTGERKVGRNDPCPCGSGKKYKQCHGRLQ
# Chain of Sialic acid-binding Ig-like lectin 9 (Homo sapiens) (Q9Y336 whole entry): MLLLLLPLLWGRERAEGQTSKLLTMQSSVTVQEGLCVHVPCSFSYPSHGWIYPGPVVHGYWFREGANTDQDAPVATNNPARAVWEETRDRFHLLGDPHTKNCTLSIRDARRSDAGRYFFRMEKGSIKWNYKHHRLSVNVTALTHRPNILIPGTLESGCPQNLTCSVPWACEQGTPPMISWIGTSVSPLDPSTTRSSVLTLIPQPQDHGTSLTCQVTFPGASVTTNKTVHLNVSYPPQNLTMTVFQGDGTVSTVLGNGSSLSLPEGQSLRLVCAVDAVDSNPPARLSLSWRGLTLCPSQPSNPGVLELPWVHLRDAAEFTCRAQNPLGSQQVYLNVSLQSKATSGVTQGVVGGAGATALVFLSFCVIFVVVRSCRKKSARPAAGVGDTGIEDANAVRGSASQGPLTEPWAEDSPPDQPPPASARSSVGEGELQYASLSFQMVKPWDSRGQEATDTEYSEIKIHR
Compound,Percent Effect [1] [%],Percent Effect [2] [%],Percent Effect [3] [%],Percent Effect [4] [%],Percent Effect (Trypanosoma cruzi) [%],Percent Effect [5] [%],Percent Effect [6] [%],Percent Effect (Homo sapiens) [%],Percent Effect [7] [%],Percent Effect [8] [%],Percent Effect [9] [%]
COc1ccc(OCc2cc(C(=O)N3CCN[C@H](C)C3)n[nH]2)c(Cl)c1,-0.706,5.41,0.0243,-0.0327,-4.63,2.86,14.5,5.15,2.65,9.76,-3.55
Oc1cc(CCC2CCCCN2)cc(-c2ccncc2)c1 (stereo unspecified),-5.49,0,-8.16,0.305,-3.92,0.909,20.1,1.09,2.15,7.5,-3.03
CC(C)c1ccc(CN2CCC3(CCCN(c4nncs4)C3)C2)cc1 (stereo unspecified),-5.12,2.7,-2.41,37.5,9.87,-1.74,1.97,-25,4.3,13.6,-4.2
O=C(CN1CCCC(Cn2cncn2)C1)NCc1ccco1 (stereo unspecified),-2.6,0,-4.08,-5,-8.12,8.27,7.87,6.12,1.48,-1.24,4.31
Cc1nc(CCN(C)C(=O)C2COc3ccccc3C2)no1 (stereo unspecified),-7.54,13,-6.34,19.8,8.55,5.52,16.1,-0.00401,5.38,13.6,-7.23
C=Cc1ccc(C(=O)N2CCCC(Nc3ccc(OC)cc3)C2)cc1 (stereo unspecified),-0.54,8.11,29,18.1,5.41,-1.43,3.28,12.3,10.1,19.5,-8.46
c1cnn(-c2ccc(CN3CCOC(Cn4cncn4)C3)cc2)c1 (stereo unspecified),-2.23,12.7,0.7,6.36,2.74,1.52,-2.21,-11.6,7.39,13.9,-8.36
CNC(=O)Nc1cc(-c2ccccc2C)nn1CCO,-4.2,7.89,-1.72,-9.84,-3.8,-5.92,17.2,-9.47,1.06,0,-7.09
Cn1cc(N2CCC3(CCN(S(=O)(=O)C4CC4)C3)C2=O)cn1 (stereo unspecified),-2.28,-2.67,0.251,0.236,2.32,-37.5,8.55,0.388,1.04,5,-4.63
O=C(NCCN1CCC(c2cccs2)CC1)c1ccccc1C(F)(F)F,-3.22,8.22,0.699,8.89,5.09,17.7,17.2,3.57,5.38,12.5,-4.65
CNC(=O)CN1CCC(NC(=O)N(C)Cc2cc(C)on2)CC1,-1.81,13,-1.11,13.1,9.7,0.632,9.78,-1.08,8.57,18.8,-7.35
